Results taken from paper PMC4552634, “A New Set of Chemical Starting Points with Plasmodium falciparum Transmission-Blocking Potential for Antimalarial Drug Discovery” (PLoS ONE, 2015).
Among all 13,000 compounds or so, about 3,200 (25%) showed an effect of 50% or more. Some of the results follow.

The molecules below were run on P. falciparum stage V gametocytes. Conditions: 48 h, 5 µM; inhibitor.
Set-up: BacTiter-Glo ATP luminescence viability of purified stage V gametocytes in 384-well plates, per cent inhibition versus DMSO

SMILES | % Inhibition
C=CCn1c(Sc2ccc(C#N)c([N+](=O)[O-])c2)nnc1-c1ccc(OC)cc1 [TCMDC-135605] | 28.83%
CC(C)c1ccc(OCC(O)CN(C)C(C)C(O)c2ccccc2)c(Br)c1 (stereo not drawn) [TCMDC-141995] | 3.955%
O=C(Nc1cccc(Cl)c1)OC1CCCN2CCCCC12 (stereo not drawn) [TCMDC-132073] | 14.89%
Nc1ccc2nc(C=Cc3ccc(Cl)cc3)[nH]c2c1 [TCMDC-123608] | -19.77%
CCC(C)NCc1c(O)ccc2c(CNC(C)CC)c(O)ccc12 (stereo not shown) [TCMDC-137585] | -26.38%
Nc1ncc(-c2cccc(F)c2)cc1-c1nc2ccc(F)cc2[nH]1 [TCMDC-133132] | -10.73%
COc1ccc(-c2cc(C(=O)Nc3ccc(CCCN(C)Cc4ccc(OC)c(OC)c4)cc3)c3ccccc3n2)cc1 [TCMDC-131848] | 47.44%
O=C(Nc1cccc(-c2cccc(-c3nc4ccccc4[nH]3)c2)c1)Nc1ccc(Cl)c(Cl)c1 [TCMDC-133276] | -27.25%
CN(C)Cc1cccc(-c2cnc(N)c(-c3nc4ccc(S(C)(=O)=O)cc4[nH]3)c2)c1 [TCMDC-133721] | 43.08%
O=C(NCc1ccc(Cl)cc1)c1ccc(CN2CCCN(CC3CCCCC3)CC2)cc1 [TCMDC-136441] | -2.203%
CCc1cc(-c2n[nH]c(C(F)(F)F)c2-c2ccccc2)c(O)cc1OC [TCMDC-123700] | 70.95%
COc1cc2ccccc2c(CON2C(N)=NC(N)=NC2(C)C)c1OC [TCMDC-131792] | 17.71%
N#Cc1cccc(/C=C/C(=O)NC2CCC(CCN3CCc4ccc(-c5cnccn5)cc4CC3)CC2)c1 (stereo not shown) [TCMDC-140238] | -55.93%
CCNc1cc(C(=O)N[C@@H](Cc2ccccc2)[C@H](O)CNC(CC)c2cccc(Cl)c2)cc(N2CCCCS2(=O)=O)c1 (stereo partly drawn) [TCMDC-135221] | 3.057%
CCn1ncc2c(N3CCCC3=O)cc(C(=O)N[C@@H](Cc3ccccc3)[C@H](O)CNC(C)(C)c3cccc(OC)c3)cc21 [TCMDC-135063] | 45.35%
O=[N+]([O-])c1ccc(NC(=NCCOc2ccccc2)Nc2ccccc2Br)c(O)c1 [TCMDC-139982] | 18.66%
CC(NCCC1CCC(NC(=O)N[C@H](C)C(O)(c2ccccc2)c2ccccc2)CC1)c1cccc2ccccc12 (stereo partly shown) [TCMDC-136378] | 64.1%
Clc1cc2c(Nc3ccc(Oc4ccccc4)cc3)ccnc2cc1-c1ccc(CNCCN2CCOCC2)o1 [TCMDC-138464] | 21.03%
COc1ccc(-c2ccc(CNCc3ccsc3)cc2)cc1S(=O)(=O)NCCN1CCCC1 [TCMDC-132283] | 107.3%
Cc1ccc2nc(C)cc(NC(=O)Nc3ccc(N(C)C)cc3)c2c1 [TCMDC-140108] | -84.19%
COc1ccc2nccc(N3CCC(NCCNCc4ccc5c(n4)NC(=O)CO5)C3)c2n1 (stereo not shown) [TCMDC-134548] | 51.99%
CC1CN(Cc2cccc(C#N)c2)CCN1c1ccc(NC(=O)c2cccs2)cc1 (stereo not shown) [TCMDC-134969] | -7.267%
Nc1ccc2nc(C=Cc3ccccc3)[nH]c2c1 [TCMDC-124430] | 29.38%
Cc1[nH]c(C)c(-c2ccc(CCc3cccc(C(F)(F)F)c3)nc2)c(=O)c1Cl [TCMDC-136014] | 76.88%

SMILES | % Inhibition
Clc1ccc(Nc2nc(Nc3ccc(Cl)c(Cl)c3)nc(Sc3nc4ccccc4[nH]3)n2)cc1Cl [TCMDC-124069] | -24.51%
OC1(c2ccc(Br)cc2)CCN(C2CCN(Cc3ccccc3)CC2)CC1 [TCMDC-124137] | 40.29%
CN(C)c1ccc(C2(c3ccccc3)N=C(N)N(CCCc3ccccc3)C2=O)cc1 (stereo not shown) [TCMDC-136715] | -12.92%
COc1ccc(C2CC(c3ccccc3)=NN2C(=O)c2ccc(Br)o2)cc1 (stereo not shown) [TCMDC-123705] | -10.79%
COc1ccc(NC(=O)[C@H](Cc2ccccc2)Nc2nc(NCCN3CCCC3)ncc2C)cc1 [TCMDC-134860] | 27.32%
O=C(Cn1c(CCc2cccc(F)c2F)nc(=O)c2ccccc21)N(CCN1CCCC1)Cc1ccc(-c2ccc(C(F)(F)F)cc2)cc1 [TCMDC-141059] | 66.66%
CCCCCCN=C(N)c1ccc(OCCCCCOc2ccc(C(N)=NCCCCCC)cc2)cc1 [TCMDC-137619] | 113.3%
CS(=O)(=O)c1ccc(-c2nc(NCC3CCCCC3)cc(C(F)(F)F)n2)cc1 [TCMDC-138597] | 3.227%
CN(C)CCOc1cc(NC(=O)Nc2ccc(Oc3ccccc3)cc2)ccc1I [TCMDC-139113] | -27.54%
O=C(/C=C/c1ccc2ccccc2c1)NC1CCC(CN2CCC(c3c[nH]c4ccccc34)CC2)CC1 (stereo not shown) [TCMDC-139707] | 26.41%
Cc1cc(NC(=O)CCCN2CCN(c3cccc(Cl)c3Cl)CC2)ccc1N1CCN(C(C)C)CC1 [TCMDC-136696] | -18.49%
C=CCN(c1ccc(OC)cc1)S(=O)(=O)c1ccc(Cl)c(C(=O)Nc2cccc(C#N)c2)c1 [TCMDC-123716] | -20.14%
COCCN1CCC(C(=O)NCC(C)(C)c2nc(-c3ccc(Br)c(O)c3)c(-c3ccncc3)[nH]2)CC1 [TCMDC-140792] | 8.912%
NC(N)=NN=Cc1ccc2c(ccc3ccccc32)c1 [TCMDC-137912] | 86.91%
CCCN(Cc1ccc(OCC)cc1)Cc1cc(=O)c2cc(Cl)ccc2[nH]1 [TCMDC-124740] | 40.3%
COc1ccccc1NC(=O)Nc1ccc(-c2cccc(-c3nc4ccccc4[nH]3)c2)cc1 [TCMDC-133206] | 15.44%
O=C(Nc1ccc(O)c(-c2nc3ccccc3[nH]2)c1)c1ccc([N+](=O)[O-])cc1 [TCMDC-124222] | -7.746%
CC(C)(C)C(=O)N1CCN(c2ccc([N+](=O)[O-])c(NC3CC3)c2)CC1 [TCMDC-123687] | 84.84%
Cc1cccc2nc(-c3cccc(-c4ccc(C(=O)NCc5nccn5C)cc4)c3)[nH]c12 [TCMDC-132356] | 7.308%
O=C(Nc1ccsc1C(=O)NC1CCCCC1)c1ccc(F)cc1 [TCMDC-123789] | -7.21%
CC[C@H]1CN2CC[C@H]1C[C@@H]2[C@@H](OC(=O)c1ccc(Cl)cc1)c1ccnc2ccc(OC)cc12 [TCMDC-125492] | -10.63%
O=C(C=Cc1ccc(Cl)c(Cl)c1)NCCCCCN1CCC(CCCNS(=O)(=O)c2ccc(F)cc2)CC1 [TCMDC-139589] | 110.7%
Cn1ncc2c3c(CCN4CCC(NCc5cc6c(cn5)OCCO6)CC4)c(Cl)cnc3ccc21 [TCMDC-136008] | 9.388%
COc1ccc(Oc2ccc(Nc3ccnc4ccc(C(F)(F)F)cc34)cc2)cc1OC [TCMDC-138310] | -11.17%

SMILES | % Inhibition
COC(=O)c1ccc(CC(C)NCC(O)c2ccc3ccc4ccccc4c3c2)cc1 (stereo not shown) [TCMDC-131429] | 28.11%
COc1ccc2nccc([C@@H](O)CN3CCC(NC(=O)c4ccc(-c5ccc(C#N)cc5)cc4)CC3)c2c1 [TCMDC-141001] | 7.804%
CCN(CC)CCn1c(=N)n(CC(O)c2ccc(Cl)c(Cl)c2)c2ccccc21 (stereo not drawn) [TCMDC-124062] | 86.67%
COC(=O)CCCCCOc1cc(Cc2cnc(N)nc2N)cc(OC)c1OC [TCMDC-137678] | -5.017%
Cl.c1ccc2c(NCCOCCNc3c4ccccc4nc4ccccc34)c3ccccc3nc2c1 [TCMDC-124265] | 121.8%
CCN1CCC(N(Cc2ccc(-c3ccc(C(F)(F)F)cc3)cc2)C(=O)Cn2nc(C)c(=O)cc2SCc2ccc(F)cc2)CC1 [TCMDC-141284] | 72.73%
CCCCNC(=O)[C@H](Cc1ccccc1)NC(=O)c1ccc(O)c(-c2ccc(Cl)c(Cl)c2)c1 [TCMDC-140840] | 16.49%
Cc1cccc(C=NNc2cc(C)nc3ccc(F)cc23)n1 [TCMDC-142019] | -41.63%
Cc1ccc(NC(=O)c2cccc(N3CCN(c4ccncc4)CC3)c2)cc1F [TCMDC-135124] | -11.57%
COc1cc2nc(N3CCN(C(=O)c4cccc(I)c4)CC3)nc(N)c2cc1OC [TCMDC-131895] | 98.03%
COc1ccc2nccc([C@@H](O)CN3CCC(NCc4cc5cccnc5[nH]4)CC3)c2n1 [TCMDC-140769] | 87.86%
Cc1ccccc1C1CCN(C2CCC(NC(=O)/C=C/c3c(F)ccc(F)c3F)CC2)CC1 (stereo not drawn) [TCMDC-133512] | -94.66%
CN1CCC(NCc2cccc(-c3ccc(S(=O)(=O)NCCN4CCCC4)s3)c2)CC1 [TCMDC-132218] | 98.17%
CC(=O)Nc1ccc(C(=O)Nc2ccc(-c3cccc(-c4nc5ccc(C(F)(F)F)cc5[nH]4)c3)cc2)cn1 [TCMDC-136829] | 5.637%
COc1ccccc1N1CCN(C(C(=O)NCc2ccc3c(c2)OCO3)c2ccc(C)cc2)CC1 (stereo not shown) [TCMDC-135503] | -4.748%
Cc1nc(N)nc(N)c1-c1ccc(Br)c(Br)c1 [TCMDC-137372] | 14.5%
COc1ccc2nccc(N3CCC(SCCNS(=O)(=O)c4ccc5c(c4)OCCO5)C3)c2n1 (stereo not shown) [TCMDC-134549] | -1.611%
O=S(=O)(c1ccccc1C(F)(F)F)C1CC2CCC(C1)N2S(=O)(=O)c1ccc(Cl)c(C(F)(F)F)c1 (stereo not drawn) [TCMDC-134268] | 33.38%
CCCCCCCN1CCC(NC(=O)Nc2ccnc3ccc(OC)cc23)C(C(=O)OCC)C1.O=C(O)C(=O)O (stereo not shown) [TCMDC-139929] | -3.335%
CC(C)c1sc(-c2ccc(C(C)(C)C)cc2)nc1C(=O)NCCCN1CCCC1=O [TCMDC-133691] | 25.46%
Cc1nc2c(s1)c(=O)cc(CCc1cccc(F)c1F)n2CC(=O)N(Cc1ccc(-c2ccc(C(F)(F)F)cc2)cc1)C1CCN(C(C)C)CC1 [TCMDC-141264] | 113.7%
CN1CCC(OC(=O)c2cc3cc(-c4ccccc4)ccc3n2S(=O)(=O)c2ccccc2)CC1 [TCMDC-139104] | 88.58%
